# Test results reported in publication PMC13541613, “GHT-SELEX demonstrates unexpectedly high intrinsic sequence specificity and complex DNA binding of many human transcription factors”.
# Tests used:
# Experiment in all cases: HT-SELEX; 20 mM HEPES pH 7, 140 mM KCl, 5 mM NaCl, 1 mM K2HPO4, 2 mM MgSO4, 100 uM EGTA, ZnSO4, 0.1% Tween20; room temperature, 1 h; high values mean tight binding
# Settings in all cases: protein: ivt; tags: eGFP (N-terminal); dsDNA, one strand shown
# ZNF721 full-length = ZNF721 full-length (Homo sapiens, UniProt Q8TF20-2 1-923)
# Chain of ZNF721 full-length (Q8TF20 other isoform, or with tags, fused parts or gaps): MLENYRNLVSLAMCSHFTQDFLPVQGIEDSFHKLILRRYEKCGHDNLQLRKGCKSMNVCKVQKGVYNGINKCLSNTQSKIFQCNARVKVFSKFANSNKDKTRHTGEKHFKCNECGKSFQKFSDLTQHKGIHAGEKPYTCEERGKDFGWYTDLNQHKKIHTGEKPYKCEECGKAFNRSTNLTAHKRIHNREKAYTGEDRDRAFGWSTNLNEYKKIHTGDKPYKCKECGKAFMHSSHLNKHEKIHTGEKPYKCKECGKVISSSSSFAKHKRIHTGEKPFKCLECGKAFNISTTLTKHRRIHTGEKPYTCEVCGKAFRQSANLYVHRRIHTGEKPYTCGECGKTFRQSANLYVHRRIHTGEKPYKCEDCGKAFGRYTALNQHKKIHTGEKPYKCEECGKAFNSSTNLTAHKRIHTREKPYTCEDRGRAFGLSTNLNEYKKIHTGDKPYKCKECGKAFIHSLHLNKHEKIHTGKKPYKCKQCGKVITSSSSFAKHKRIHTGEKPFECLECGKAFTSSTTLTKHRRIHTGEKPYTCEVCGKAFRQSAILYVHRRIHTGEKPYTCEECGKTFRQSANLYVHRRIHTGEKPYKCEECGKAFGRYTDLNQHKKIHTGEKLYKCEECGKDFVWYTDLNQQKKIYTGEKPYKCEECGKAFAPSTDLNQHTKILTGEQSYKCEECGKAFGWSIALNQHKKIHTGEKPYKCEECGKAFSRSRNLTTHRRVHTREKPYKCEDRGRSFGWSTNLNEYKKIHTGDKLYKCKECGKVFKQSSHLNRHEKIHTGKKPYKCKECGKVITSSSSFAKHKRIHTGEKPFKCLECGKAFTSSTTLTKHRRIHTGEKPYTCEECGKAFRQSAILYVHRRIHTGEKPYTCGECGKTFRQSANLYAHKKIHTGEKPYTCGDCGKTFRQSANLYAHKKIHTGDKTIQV
# Procedure, shortened: (§1)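 The binding signal is a relative k-mer count in selected reads, and higher values mean tighter binding. To obtain these reads, bead-bound tagged transcription factor (full-length or DNA-binding-domain fragment, produced in HEK293 lysate or cell-free extract) was mixed with a randomized 40-base DNA library for 1 h at room temperature in low-stringency HEPES/KCl buffer with Tween20. Bound DNA was recovered by washing and heat elution, PCR-amplified through successive cycles and sequenced on Illumina (~3 million 60 bp reads per sample).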
# ZNF721 DBD1 = ZNF721 DBD1 (Homo sapiens, UniProt Q8TF20-2 29-461)
# Chain of ZNF721 DBD1 (Q8TF20 17-449): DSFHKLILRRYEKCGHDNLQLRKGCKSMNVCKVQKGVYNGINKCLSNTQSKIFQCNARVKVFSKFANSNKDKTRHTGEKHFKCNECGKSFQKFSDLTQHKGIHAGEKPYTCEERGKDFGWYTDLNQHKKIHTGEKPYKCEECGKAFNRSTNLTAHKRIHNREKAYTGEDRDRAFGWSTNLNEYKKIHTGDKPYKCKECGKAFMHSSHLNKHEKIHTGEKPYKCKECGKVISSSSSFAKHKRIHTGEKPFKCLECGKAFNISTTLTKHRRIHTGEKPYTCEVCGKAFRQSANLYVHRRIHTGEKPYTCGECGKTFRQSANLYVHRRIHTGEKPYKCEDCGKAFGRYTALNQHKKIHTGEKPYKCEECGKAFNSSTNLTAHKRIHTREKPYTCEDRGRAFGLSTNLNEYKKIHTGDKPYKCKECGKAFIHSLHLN
# Procedure, shortened: as §1
# ZNF721 DBD2 = ZNF721 DBD2 (Homo sapiens, UniProt Q8TF20-2 395-923)
# Chain of ZNF721 DBD2 (Q8TF20 383-911): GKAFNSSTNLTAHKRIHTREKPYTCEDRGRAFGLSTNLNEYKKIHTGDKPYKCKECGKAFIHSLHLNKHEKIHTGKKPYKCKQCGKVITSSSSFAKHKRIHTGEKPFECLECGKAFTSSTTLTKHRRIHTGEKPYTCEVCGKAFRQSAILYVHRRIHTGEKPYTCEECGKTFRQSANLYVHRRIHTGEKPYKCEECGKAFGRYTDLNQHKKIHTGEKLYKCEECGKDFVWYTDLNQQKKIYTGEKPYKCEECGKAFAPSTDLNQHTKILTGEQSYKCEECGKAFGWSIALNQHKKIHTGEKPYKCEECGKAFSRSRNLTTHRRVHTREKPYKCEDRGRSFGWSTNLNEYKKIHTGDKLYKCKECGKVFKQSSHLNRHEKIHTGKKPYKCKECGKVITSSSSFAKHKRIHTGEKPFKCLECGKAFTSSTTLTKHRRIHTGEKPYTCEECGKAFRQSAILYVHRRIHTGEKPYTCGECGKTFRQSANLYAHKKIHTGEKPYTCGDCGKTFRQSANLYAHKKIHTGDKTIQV
# Procedure, shortened: as §1
Sequence,binding signal (ZNF721 full-length) [relative 10-mer count],binding signal (ZNF721 DBD1) [relative 10-mer count],binding signal (ZNF721 DBD2) [relative 10-mer count]
ACCCGCCCAC,0.115,0.00413,0.00288
GCCCACCCAC,0.168,0.0061,0.00983
GGGGTGGGAC,0.111,0.00449,0.00108
CCACGCCCCA,0.109,0.00422,0.0024
CCCCAACCCC,0.283,0.0104,0.00288
AGGGAGGGGG,0.15,0.00628,0.00384
CCGCCCCGCC,0.156,0.00592,0.00216
CCCACCCATC,0.112,0.00514,0.00587
AAAGCATACC,0.143,0.0247,0.0344
CCACCACGCC,0.105,0.00316,0.00587
ACAGCGTTAC,0.102,0.00105,0.207
AGGATACACT,0.17,0.0907,0.116
AGTGTTTCCA,0.13,0.0113,0.284
CCCACCACCC,0.562,0.0272,0.00635
AAAACAAGCA,0.157,0.00638,0.0831
GCCCCCCCCA,0.107,0.00261,0.00348
CCCCACCCCG,0.186,0.00784,0.00384
CCCCCCGTCC,0.134,0.00491,0.00288
GCCCACCCCC,0.215,0.00876,0.00779
CCCCACTCCC,0.157,0.00688,0.00216
CCCACCCAAC,0.172,0.00679,0.0113
CCTCCACCAC,0.116,0.00564,0.00923
CGCCCCCGCC,0.132,0.00523,0.00216
CGCCACCCCA,0.135,0.00358,0.00192
CCCACCGTCC,0.105,0.00449,0.00395
CCTCCCCACC,0.255,0.0111,0.00791
AGCCCCACCC,0.106,0.00312,0.00959
